Inconclusive results are not listed. Active and inactive are the calls of the source. The calls were made as follows: active = hit-call score of the fitted dose curve at least 0.9, where 1 is the maximum; inconclusive = response in the unintended direction; inactive = score below 0.9.

In PubChem BioAssay (EPA / NIEHS) one finds AC50 and outcome data, which are given here for 13 compounds.

For test [1], the target named is Adenosine receptor A1 (Bos taurus) (UniProt P28190). The test can be described thus: NVS_GPCR_bAdoR_NonSelective: NovaScreen (NVS) G Protein-Coupled Receptor Assay for bovine Adenosine Receptor (AdoR), Non-selective Binding (AID 2283244). Here is the method:
(§1) NVS_GPCR_bAdoR_NonSelective is a biochemical, single-readout assay that uses extracted gene-proteins from Bovine striatal membranes in a tissue-based cell-free assay. Measurements were taken 1 hour after chemical dosing in a 96-well plate.NVS_GPCR_bAdoR_NonSelective is one of one assay component(s) measured or calculated from the NVS_GPCR_bAdoR_NonSelective assay. It is designed to make measurements of radioligand binding, a form of binding reporter, as detected with scintillation counting signals by Filter-based radiodetection technology.Data from the assay component NVS_GPCR_bAdoR_NonSelective was analyzed into 1 assay endpoint. This assay endpoint, NVS_GPCR_bAdoR_NonSelective, was analyzed in the positive analysis fitting direction relative to DMSO as the negative control and baseline of activity. Using a type of binding reporter, loss-of-signal activity can be used to understand changes in the binding as they relate to the gene ADORA1. Furthermore, this assay endpoint can be referred to as a primary readout, because the performed assay has only produced 1 assay endpoint. To generalize the intended target to other relatable targets, this assay endpoint is annotated to the gpcr intended target family, where the subfamily is rhodopsin-like receptor.
(§2) Binding assays used specific radioligands (tritiated, iodinated) with non-radioactive competitive displacement ligands in agonist or antagonist protocols (as indicated) and various reference compounds and inhibitors to titrate specific binding to receptors and transporters. Most enzyme assays (CYPs, kinases, phosphatases, proteases, HDACs) used recombinant protein and specific substrates (fluorescence mostly, some colorimetric and radioactive) and inhibitors, followed by a biochemical separation of substrate and product. All assays for the biochemical HTS were initially run in duplicate at a single concentration (10 uM for CYP450 assays and 25 uM for all others). Assay-chemical combinations meeting a pre-defined threshold (e.g., 30% inhibition and other criteria defined below) were then run in singleton concentration-response format with maximum concentration of 20 uM for CYPs and 50 uM for all others. Each assay was run with positive and negative controls, and concurrent controls on every plate. The follow-up (secondary) screen tested active chemical-pairs in concentration series, as well as a few additional assays not tested in the primary screen, some selected negative inactives, and several cases re-run in the concentration series for confirmatory purposes.

Test [2] in a line: NVS_GPCR_bNPY_NonSelective: NovaScreen (NVS) G Protein-Coupled Receptor Assay for bovine Neuropeptide Y (NPY) Receptor, Non-selective Binding (AID 2283245). Summed up:
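Displacement of radioligand from bovine hippocampal membrane receptors, read by filtration and scintillation counting after 1 hour. Concentration-response to a top of 50 uM followed a 25 uM duplicate primary screen. Loss of signal versus DMSO.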

The target in test [3] is guinea pig Leukotriene D4 Receptor (LTD4), CYSLTR1 (gene 100135514) (UniProt Q2NNR5). As to the kind of experiment: NVS_GPCR_gLTD4: NovaScreen (NVS) G Protein-Coupled Receptor Assay for guinea pig Leukotriene D4 Receptor (LTD4) (AID 2283248). A digest of the protocol:
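Guinea pig lung membrane preparation; bound radioligand measured by filter scintillation after 1 h, loss of signal versus DMSO marking displacement. Compounds tested at 25 uM in duplicate, hits retested to max 50 uM.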

In test [4] the test system is guinea pig Muscarinic, Peripheral (Mperiperal) Receptor, Non-selective Binding, gene 100379235. As to the kind of experiment: NVS_GPCR_gMPeripheral_NonSelective: NovaScreen (NVS) G Protein-Coupled Receptor Assay for guinea pig Muscarinic, Peripheral (Mperiperal) Receptor, Non-selective Binding (AID 2283250). A digest of the protocol:
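Screened in duplicate at 25 uM, hits retested in concentration series to 50 uM max, using bladder membrane radioligand displacement from guinea pig. Filtration and scintillation counting 1 h post-dose, fitted relative to DMSO.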

Test [5] deals with human Serotonin, 5-Hydroxytryptamine Receptor 5A (5HT5A), HTR5A (gene 3361) (UniProt P47898). As to the kind of experiment: NVS_GPCR_h5HT5A: NovaScreen (NVS) G Protein-Coupled Receptor Assay for human Serotonin, 5-Hydroxytryptamine Receptor 5A (5HT5A) (AID 2283251). Summed up:
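Membranes from HEK293 cells, radioligand binding read by filtration and scintillation after 1 h. Single-concentration duplicate testing at 25 uM, then concentration-response for actives; positive-direction fitting relative to DMSO.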

The target of test [6] is guinea pig Opioid, Kappa 1 Receptor (OpiateK), OPRK1 (gene 100135587) (UniProt P41144). The test can be described thus: NVS_GPCR_gOpiateK: NovaScreen (NVS) G Protein-Coupled Receptor Assay for guinea pig Opioid, Kappa 1 Receptor (OpiateK) (AID 2283252).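 Also: active means reduced radioligand binding relative to DMSO.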 A digest of the protocol:
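Radioligand binding to kappa opioid receptor in guinea pig cerebellar membranes, read by filtration and scintillation at 2 h. Compounds first tested in duplicate at 25 uM, then actives in concentration series; signal loss fitted against DMSO.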

The target of test [7] is human Serotonin, 5-Hydroxytryptamine Receptor 6 (5HT6), HTR6 (gene 3362) (UniProt P50406). As to the kind of experiment: NVS_GPCR_h5HT6: NovaScreen (NVS) G Protein-Coupled Receptor Assay for human Serotonin, 5-Hydroxytryptamine Receptor 6 (5HT6) (AID 2283253). Here is the method: as §1, with “NVS_GPCR_h5HT6” for “NVS_GPCR_bAdoR_NonSelective”, “HEK293” for “Bovine striatal membranes”, “a” for “a tissue-based”, “plate.NVS_GPCR_h5HT6” for “plate.NVS_GPCR_bAdoR_NonSelective”, “NVS_GPCR_h5HT6,” for “NVS_GPCR_bAdoR_NonSelective,”, “HTR6.” for “ADORA1.”
as §2, with “Assay-chemical combinations meeting a pre-defined threshold (e.g., 30% inhibition and other criteria defined below) were then run in singleton concentration-response format with maximum concentration of 20 uM for CYPs and 50 uM for all others.” left out

The target in test [8] is human Serotonin, 5-Hydroxytryptamine Receptor 2A (5HT2A), HTR2A (gene 3356) (UniProt P28223). As to the kind of experiment: NVS_GPCR_h5HT2A: NovaScreen (NVS) G Protein-Coupled Receptor Assay for human Serotonin, 5-Hydroxytryptamine Receptor 2A (5HT2A) (AID 2283249). Summed up: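 Radioligand displacement on human cortex tissue extract, counted by filtration and scintillation 1.5 h post-dosing. Initial single-concentration screen at 25 uM in duplicate, concentration series in follow-up; DMSO as baseline.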

For test [9], the system named is guinea pig Leukotriene B4 Receptor (LTB4), gene 100379538. The test can be described thus: NVS_GPCR_gLTB4: NovaScreen (NVS) G Protein-Coupled Receptor Assay for guinea pig Leukotriene B4 Receptor (LTB4) (AID 2283247). Summed up: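 Membranes from guinea pig spleen incubated 2 h with radioligand and compound; bound counts measured by filtration and scintillation. Screened first at 25 uM in duplicate, then actives titrated to a 50 uM top concentration relative to DMSO.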

The subject of test [10] is bovine Histamine 1 Receptor (H1), gene 281231. The test can be described thus: NVS_GPCR_bH1: NovaScreen (NVS) G Protein-Coupled Receptor Assay for bovine Histamine 1 Receptor (H1) (AID 2283246). A digest of the protocol:
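Hits from a 25 uM duplicate primary screen were retested in concentration series (top 50 uM); binding measured as scintillation-counted displacement of radioligand from bovine cerebellar membranes after 1 h, normalised to DMSO.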

Sequence of Adenosine receptor A1 (Bos taurus) (P28190 whole entry, looked up): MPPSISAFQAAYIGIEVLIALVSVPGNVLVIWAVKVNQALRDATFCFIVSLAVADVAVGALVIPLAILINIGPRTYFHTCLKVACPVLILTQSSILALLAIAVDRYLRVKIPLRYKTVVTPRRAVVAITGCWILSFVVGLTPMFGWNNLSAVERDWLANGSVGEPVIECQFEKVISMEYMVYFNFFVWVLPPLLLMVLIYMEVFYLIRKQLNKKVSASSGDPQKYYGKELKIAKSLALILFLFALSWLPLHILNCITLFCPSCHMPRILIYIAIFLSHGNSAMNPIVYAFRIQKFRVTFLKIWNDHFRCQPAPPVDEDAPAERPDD
Sequence of human Serotonin, 5-Hydroxytryptamine Receptor 6 (5HT6), HTR6 (gene 3362) (P50406 whole entry, looked up): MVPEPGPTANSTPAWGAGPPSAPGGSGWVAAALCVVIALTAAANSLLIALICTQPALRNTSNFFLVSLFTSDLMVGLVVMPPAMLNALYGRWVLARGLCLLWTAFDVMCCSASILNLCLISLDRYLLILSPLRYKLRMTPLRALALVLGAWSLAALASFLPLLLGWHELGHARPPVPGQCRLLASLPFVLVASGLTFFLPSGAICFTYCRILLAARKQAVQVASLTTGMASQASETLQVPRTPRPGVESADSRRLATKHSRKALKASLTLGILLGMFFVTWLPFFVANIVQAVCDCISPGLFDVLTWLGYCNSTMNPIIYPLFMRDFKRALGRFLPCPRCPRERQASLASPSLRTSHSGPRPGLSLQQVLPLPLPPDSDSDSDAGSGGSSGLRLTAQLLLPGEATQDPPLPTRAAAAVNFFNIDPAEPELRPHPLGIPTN
Sequence of human Serotonin, 5-Hydroxytryptamine Receptor 2A (5HT2A), HTR2A (gene 3356) (P28223 whole entry, looked up): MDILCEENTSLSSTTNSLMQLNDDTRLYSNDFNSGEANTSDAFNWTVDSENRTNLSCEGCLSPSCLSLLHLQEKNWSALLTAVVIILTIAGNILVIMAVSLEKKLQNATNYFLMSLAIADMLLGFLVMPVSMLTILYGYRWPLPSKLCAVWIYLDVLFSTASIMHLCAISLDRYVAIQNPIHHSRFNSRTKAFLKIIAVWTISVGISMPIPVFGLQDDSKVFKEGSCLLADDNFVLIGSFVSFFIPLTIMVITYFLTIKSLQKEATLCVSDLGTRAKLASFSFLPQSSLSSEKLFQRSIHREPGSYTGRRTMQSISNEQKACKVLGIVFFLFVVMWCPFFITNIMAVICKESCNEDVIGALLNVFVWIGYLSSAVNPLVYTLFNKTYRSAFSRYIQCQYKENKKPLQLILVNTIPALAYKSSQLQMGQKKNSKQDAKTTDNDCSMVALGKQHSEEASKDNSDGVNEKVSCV
Sequence of guinea pig Opioid, Kappa 1 Receptor (OpiateK), OPRK1 (gene 100135587) (P41144 whole entry, looked up): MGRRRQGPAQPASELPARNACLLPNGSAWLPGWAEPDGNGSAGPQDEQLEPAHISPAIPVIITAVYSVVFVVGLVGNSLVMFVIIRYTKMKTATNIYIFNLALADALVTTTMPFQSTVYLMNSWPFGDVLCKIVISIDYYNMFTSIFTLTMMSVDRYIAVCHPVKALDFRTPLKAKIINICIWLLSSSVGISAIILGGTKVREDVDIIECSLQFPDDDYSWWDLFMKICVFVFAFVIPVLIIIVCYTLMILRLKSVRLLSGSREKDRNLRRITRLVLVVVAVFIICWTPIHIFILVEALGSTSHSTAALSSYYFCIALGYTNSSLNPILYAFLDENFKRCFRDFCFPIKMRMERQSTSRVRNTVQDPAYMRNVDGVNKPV
Sequence of human Serotonin, 5-Hydroxytryptamine Receptor 5A (5HT5A), HTR5A (gene 3361) (P47898 whole entry, looked up): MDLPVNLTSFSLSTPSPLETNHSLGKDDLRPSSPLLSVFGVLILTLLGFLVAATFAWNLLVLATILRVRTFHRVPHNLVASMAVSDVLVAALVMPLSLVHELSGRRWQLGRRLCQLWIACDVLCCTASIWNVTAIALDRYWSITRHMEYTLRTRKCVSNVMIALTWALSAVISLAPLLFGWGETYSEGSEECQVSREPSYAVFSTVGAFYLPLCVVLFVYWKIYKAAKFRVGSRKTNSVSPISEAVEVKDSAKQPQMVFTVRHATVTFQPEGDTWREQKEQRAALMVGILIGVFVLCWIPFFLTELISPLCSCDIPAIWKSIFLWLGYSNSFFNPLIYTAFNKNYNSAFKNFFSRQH
Sequence of guinea pig Leukotriene D4 Receptor (LTD4), CYSLTR1 (gene 100135514) (Q2NNR5 whole entry, looked up): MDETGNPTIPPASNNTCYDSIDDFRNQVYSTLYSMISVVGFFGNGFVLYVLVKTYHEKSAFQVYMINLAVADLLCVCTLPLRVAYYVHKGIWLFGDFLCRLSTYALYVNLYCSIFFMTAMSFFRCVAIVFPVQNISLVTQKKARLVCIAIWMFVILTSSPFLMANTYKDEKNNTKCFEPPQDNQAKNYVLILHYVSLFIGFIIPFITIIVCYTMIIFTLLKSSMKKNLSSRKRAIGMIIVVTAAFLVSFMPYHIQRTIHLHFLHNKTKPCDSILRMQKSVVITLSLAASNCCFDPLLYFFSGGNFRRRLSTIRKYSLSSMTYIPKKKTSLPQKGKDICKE

For orientation: AC50 means the concentration at which the activity in the assay is half-maximal. With `[Cl-].[Cl-].[Hg+2]`, the AC50 in [1] was 19.1 µM (active); in test [2], 12 µM (active); in test [3] it was 1.4 µM (active); in test [4], 9.07 µM (active); in test [5], 1.59 µM (active); in test [6], 13.5 µM (active). Moreover, in test [7], the AC50 was 1.56 µM (active).
For `O=[N+]([O-])C(Br)(CO)CO`, the AC50 in [1] is 16.5 µM (active); in [6], 25 µM (active). Also, the call in test [8] was inactive.
In the case of `Nc1ccc(Cc2ccc(N)cc2)cc1`, the AC50 in test [9] is 2.83 µM (active).
Take `CC(C)N(Cc1ccccc1)C(=O)C(C)(C)C`: the AC50 in test [6] is 15.7 µM (active).
Take `CCOC(=O)[C@]1(c2ccccc2)Oc2ccccc2[C@@H]1N`: the AC50 in [10] is 7.49 µM (active); in [8] it was 3.91 µM (active); in test [4] it was 13.3 µM (active); in test [5], 0.659 µM (active); in [7], 0.824 µM (active).
With `O=C(Oc1ccc(Br)cc1)N1CCN2CCC1CC2`, the AC50 in [4] was 15 µM (active).
With `CCCCCCCCCCCCCN1CC(C)OC(C)C1` (centres undefined), the compound was called inactive in test [1].
On the same count and under the same terms, the same measure for `CS(=O)(=O)NC(=O)c1cc(Oc2ccc(C(F)(F)F)cc2Cl)ccc1[N+](=O)[O-]`: “inactive”.
For the compound `CCC[CH2][Sn]([Cl])([CH2]CCC)[CH2]CCC`, the AC50 was 3.07 µM (active) in test [2]; 15.8 µM (active) in [9]; 1.86 µM (active) in test [3]; 32.6 µM (active) in test [8]; 9.81 µM (active) in [4]; 2.07 µM (active) in [5]. Moreover, the AC50 was 14.5 µM (active) in test [6] and 5.51 µM (active) in test [7].
As for `COP(=S)(OC)SCN1C(=O)c2ccccc2C1=O`, the compound was classed as inactive in test [8].
Consider `CC(C)(C)C(O)(CCc1ccc(Cl)cc1)Cn1cncn1` (centres undefined), for which, in test [8], the compound was classed as inactive.
Turning to `Nc1ccc(Cl)cc1N`, the compound was called inactive in [1].
`O=C(N[C@H](c1ccccc1)[C@@H]1CN2CCC1CC2)c1c(Cl)ccc(C(F)(F)F)c1Cl`: the AC50 in test [8] is 37.5 µM (active); in test [6] it was 0.0235 µM (active). Further, in test [4], the result was inactive.
